Assay outcomes as filed in PubChem BioAssay.
DT40 TDP1 no CPT = qHTS for Inhibitors of human tyrosyl-DNA phosphodiesterase 1 (TDP1): qHTS in cells in absence of CPT | DT40 Tdp1-/- hTDP1 cells, no CPT, ATP luminescence, 48 h | Potency, µM (titrated, usually from 46.2 µM), without a hit: at the top dose activity change, negative = growth inhibition, hits mostly inhibitors | hit rate 15% among 420,000 | AID 686978, 2013; further: potency means the concentration at half of the fitted maximal effect; on the % scale 0 is the no-effect control and ±100 the full control effect; nearly all actives have a fitted effect of over 55% in size
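Cells were dispensed at 400 per well, compounds added by pin tool, plates incubated ≥48 hr at 37 °C, then CellTiter-Glo added for 30 min at room temperature before luminescence reading. Line: DT40 Tdp1-/- complemented with hTDP1; camptothecin omitted.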
ASM inhibitor = inhibitors of human secretory acid sphingomyelinase; Potency, µM (doses to about 57.5 µM), without a hit: at the highest dose activity change, negative = inhibition, actives largely listed as inhibitors; hit rate 0.006% among 340,000; P17405; placental ASM, HMU-PC fluorogenic substrate, 60 min; further: potency means the concentration at half of the fitted maximal effect
Target sequence (P17405 47-631 limits assumed): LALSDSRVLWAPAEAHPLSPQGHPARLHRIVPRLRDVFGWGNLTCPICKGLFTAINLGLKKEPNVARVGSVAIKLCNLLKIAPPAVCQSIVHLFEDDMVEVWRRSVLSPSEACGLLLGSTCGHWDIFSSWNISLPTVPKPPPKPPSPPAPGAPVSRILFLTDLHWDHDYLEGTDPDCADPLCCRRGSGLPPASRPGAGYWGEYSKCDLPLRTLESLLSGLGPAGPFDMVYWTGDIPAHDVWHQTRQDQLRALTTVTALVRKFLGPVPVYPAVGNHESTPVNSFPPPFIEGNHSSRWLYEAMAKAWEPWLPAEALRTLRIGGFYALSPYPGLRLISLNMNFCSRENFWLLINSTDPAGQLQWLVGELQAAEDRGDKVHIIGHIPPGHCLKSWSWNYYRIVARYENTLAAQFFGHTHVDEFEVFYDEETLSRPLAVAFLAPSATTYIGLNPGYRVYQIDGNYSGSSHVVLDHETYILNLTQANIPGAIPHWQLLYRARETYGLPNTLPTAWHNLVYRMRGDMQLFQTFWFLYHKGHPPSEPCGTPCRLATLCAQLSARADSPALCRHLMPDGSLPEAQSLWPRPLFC
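qHTS format. ASM enzyme prepared from human placenta hydrolyses the fluorogenic substrate HMU-PC0 (9 uM final) over 60 min at 37 °C after a 10 min compound preincubation.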
IL1B secr inh = inflammasome signaling inhibition, IL-1 beta readout. THP-1 LPS/ATP IL-1B secretion, AlphaLISA, 16 h; stronger effect = lower value. hit rate 4.7% among 360,000. activity change, % at 57.5 µM; in the data active means activity change below about -50%; inconclusive means mostly about -30% to -49%; further: on the % scale 0 is the no-effect control and ±100 the full control effect
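Secreted IL-1B measured by AlphaLISA bead assay after 16 h compound exposure of THP-1 cells; compounds (final up to 57.5 uM) added 1 h before LPS (250 ng/mL) and ATP (1.25 mM) stimulation; lower signal means less secretion.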
HepG2 tox = counter-screen for TGF-b inhibitors: cytotoxicity in HepG2 cells; HepG2 CAGA-GFP viability, ATP luminescence, 18 h; Potency, µM (top dose mostly 46.1 µM), for the others: top-dose activity change, negative = cytotoxicity, most hits filed as cytotoxic; hit rate 0.76% among 410,000; further: potency means the concentration at half of the fitted maximal effect
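CellTiter-Glo luminescence gave cytotoxicity after 18 hours at 37 degrees C. The cells were HepG2 CAGA-GFP in 1% FBS DMEM, stimulated with 500 pg/mL TGF-beta after compound addition. %Activity was normalised to no-cell wells (complete cell-killing) and DMSO (no toxicity), and curves were fitted and classified.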
TGFb inhibitor = blocks TGF-b signaling; AID 588855; Potency, µM (series often up to 46.1 µM), without a hit: at the highest dose activity, negative = inhibition, hits mostly inhibitors; HepG2 CAGA-GFP TGF-b/SMAD3 reporter, GFP fluorescence, 18 h; TGF-beta stimulated, 500 pg/mL final; hit rate 1.2% among 410,000; further: potency means the concentration at half of the fitted maximal effect; on the % scale 0 is the no-effect control and ±100 the full control effect; nearly all actives have a fitted effect of over 65% in size
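Smad-responsive CAGA-GFP expression was quantified in HEPG2 cells exposed to compounds and 500 pg/mL final TGF-beta for 18 h at 37 degrees C; unstimulated wells defined full inhibition.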
DT40 TDP1 CPT = DT40-hTDP1 cell growth loss with CPT | chicken DT40 Tdp1-/-;hTDP1 cells + 20 nM CPT, ATP luminescence, 48 h | Potency, µM (titrated, usually from 46.2 µM), for the others: at the top dose activity change, negative = growth inhibition, actives largely listed as inhibitors | hit rate 12% among 420,000 | AID 686979; further: potency means the concentration at half of the fitted maximal effect; on the % scale 0 is the no-effect control and ±100 the full control effect; nearly all actives have a fitted effect of over 55% in size
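Chicken DT40 Tdp1-/- cells stably complemented with human TDP1 were seeded at 400 cells/well in medium containing 20 nM camptothecin, exposed to pin-transferred compounds, and grown at 37 °C for at least 48 hr. Viability was read as ATP luminescence.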
Numbers without * were called inactive; ? = inconclusive; nt = no result given; ! = not confirmed by another sample. Sampled rows, rich in hits. Any-hit rate of the full collection: about 19%. Unless noted, the call rests on the fitted dose curve; in most records, active means well fitted curve in the direction sought with a large enough effect; inconclusive means small, poorly fitted or top-dose-only effect, or another doubt; inactive means no such curve, though single readings can be large; an effect the other way counts as inactive or inconclusive.

SMILES | DT40 TDP1 no CPT | ASM inhibitor | IL1B secr inh | HepG2 tox | TGFb inhibitor | DT40 TDP1 CPT
COc1ccc(NS(=O)(=O)c2cccc(C(=O)N3CCN(C/C=C/c4ccccc4)CC3)c2)cc1 | 16.4µM* | nt | -3.0 | -23.6% | -21.8% | 23.1µM*
CCOc1ccccc1NS(=O)(=O)c1c(-c2ccc(C)cc2)csc1C(=O)OC | 16.4µM* | nt | nt | -26.1% | ? | ?
COc1ccc(NC(=O)CSc2ncc3c(n2)-c2cc(Cl)ccc2N(Cc2ccccc2F)S3(=O)=O)cc1 | ? | nt | nt | -13.7% | 10.7% | ?
CCOc1ccc(OCC)c(NS(=O)(=O)c2c(C(=O)N3CCCCCC3)c(C)n(C)c2C)c1 | ? | nt | nt | 8.2% | 27.7% | ?
COc1ccc(CNc2ncnc3cc(Cl)ccc23)cc1 | 13µM* | -0.5% | 55.9 | -25.9% | -27.8% | 14.6µM*
O=C(/C=C/c1ccc2c(c1)OCO2)c1ccco1 | -27.5% | 84.3% | -96.3* | -28.2% | -6.5% | -19.0%
COc1ccc(SCCN2CC[C@@H](O)CCC2=O)cc1 | -19.5% | 8.4% | 3.0 | -46.2% | -5.1% | ?
O=C(CN1C(=O)COc2ccc(S(=O)(=O)NC3CCCC3)cc21)Nc1ccc(Cl)cc1F | ? | nt | nt | 15.8µM* | ? | ?
CCOc1ccc2nc(N(CCN(C)C)C(=O)/C=C/c3cccs3)sc2c1 | 23.1µM* | 2.0% | -71.3* | -36.3% | 1.9% | ?
COc1ccc(CCNC(=O)C(=O)NCC2OCCN2S(=O)(=O)c2ccc(OC)c(OC)c2)cc1 (configuration not stated) | ? | -4.6% | -9.8 | -6.4% | -10.4% | -9.9%
O=C(CCS(=O)(=O)c1ccc(Br)cc1)N1CCN(c2ccc(Cl)cc2)CC1 | 14.6µM* | -9.5% | 7.7 | -4.5% | 10.5% | ?
O=C(CSCc1ccc(Cl)cc1)Nc1cc([N+](=O)[O-])ccc1O | 18.4µM* | -1.3% | ? | -7.7% | ? | ?
CCc1ccc(-c2cc(C)no2)cc1S(=O)(=O)Nc1ccc(Cl)cc1 | ? | nt | nt | -92.4% | ? | ?
NC(=O)CCCSc1nc2ccccc2[nH]1 | 17.5% | 2.8% | 42.0 | -0.5% | -9.9% | -17.9%
CCc1ccc(OCCCSc2nc(-c3ccc(C(C)(C)C)cc3)nc3cc(=O)[nH]n23)cc1 | 23.1µM* | nt | nt | -73.3% | nt | ?
Cc1cc(C(=O)C(=O)O)c(C)n1-c1ccc(Cl)cc1 | -14.8% | 3.7% | 2.3 | -5.3% | -16.8% | 24.1%
COc1cc(/C=C/C(=O)N2CCCN(C(=O)/C=C/c3cc(OC)c(OC)c(OC)c3)CC2)cc(OC)c1OC | ? | 12.7% | -10.8 | 10.7% | 2.1% | 1.8%
CCCNC(=O)c1ccccc1NC(=O)c1cccc(-n2cnnn2)c1 | ? | 0.6% | ? | -10.5% | 6.3% | ?
O=C(CC1Sc2ncnn2C1=O)Nc1ccc(Br)cc1 (configuration not stated) | 4.61µM* | -2.4% | -11.5 | 12.3% | 25.3% | 2.06µM*
CCC1(c2ccc(F)cc2)NC(=O)N(CC(=O)Nc2ccc(-c3nc4ccc(C)cc4s3)cc2)C1=O (configuration not stated) | 6.51µM* | 51.7% | 96.0 | -39.7% | -38.5% | 13µM*
C=C(C)COc1ccc(-c2nc(N)ncc2-c2ccc(Br)cc2)c(O)c1 | ? | -11.9% | 0.0 | -105.3% | 15.8µM* | ?
Cc1ccc(CCNC(=O)CCCn2nc(C)c3c(C)n(-c4ccccc4)nc3c2=O)cc1 | 20.6µM* | nt | nt | -16.1% | -15.4% | 20.6µM*
Cn1c(=O)c(C(=O)NNC(=O)c2ccccc2Cl)c(O)c2ccccc21 | 18.4µM* | -10.8% | -19.9 | -13.2% | -18.9% | ?
CCOC(=O)c1c(C)[nH]c(C(=O)OCC(=O)Nc2ccc(OC)c(Cl)c2)c1C | -8.9% | 0.2% | -12.7 | -17.5% | -0.2% | 4.3%
Cc1cc(OCC(=O)Nc2ccncc2)ccc1[N+](=O)[O-] | 20.6µM* | -2.4% | 7.5 | -30.0% | -0.5% | ?
SMILES | DT40 TDP1 no CPT | ASM inhibitor | IL1B secr inh | HepG2 tox | TGFb inhibitor | DT40 TDP1 CPT
O=C(CS(=O)(=O)Cc1ccccc1)N1CCN(c2ccccc2F)CC1 | -22.2% | 1.0% | -9.3 | 6.0% | 10.0% | -3.5%
CCCCN(CCCNC(=O)c1ccc(Sc2ccc(Cl)cc2)c(NC(C)=O)c1)c1ccccc1 | -101.8% | nt | nt | -31.4% | ? | ?
Cn1c(=O)c2cc(NC(=O)Cc3ccccc3F)ccc2n1Cc1ccc(Cl)cc1 | ? | nt | ? | -28.7% | 4.6% | ?
CCC(C)NCCOCCOc1ccc(F)cc1 (configuration not stated) | -18.6% | 2.2% | -19.0 | 4.7% | -6.4% | ?
O=C(CN1CCN(Cc2ccc(F)cc2)CC1)Nc1nc2ccccc2s1 | 25.9µM* | 0.7% | -6.6 | -43.7% | ? | -28.4%
O=S1(=O)CC(O)C(NCc2ccco2)C1 (configuration not stated) | 3.1% | -0.6% | -13.2 | 2.7% | -17.1% | 16.3%
Cc1onc(-c2ccccc2)c1C(=O)N/N=C/C(Br)=C/c1ccccc1 | 9.2µM* | -25.6% | ? | -2.5% | ? | 6.51µM*
S=C(NC1CCCC1)N1CCN(C/C=C/c2ccccc2)CC1 | 20.6µM* | 1.0% | -65.9* | -22.0% | -20.6% | ?
CN1OC[C@@H]2CN[C@H](c3cccc(-c4cc(Cl)cc(Cl)c4)c3)C[C@@H]21 | ? | -0.4% | ? | -32.1% | ? | ?
Cc1nn(Cc2ccc(Br)cc2)c(C)c1NC(=O)c1nn(C)cc1Cl | 18.4µM* | -3.7% | -18.0 | 0.3% | -16.5% | ?
COc1ccccc1NC(=O)c1nc(SCc2ccc(F)cc2)ncc1Cl | -9.9% | nt | nt | -16.2% | -1.0% | -20.1%
